# PubChem BioAssay
# Several values for one entry are separate records, joined by “and”; a condition that tells them apart may be missing. Identical values can stand only once. Activity calls are given as the source filed them. Unless noted, no stated cut-off is given here; in the data, active means inhibition above about 44%; inactive means the rest.
# How the values were obtained:
# [1] = target: Nuclear receptor coactivator 3 (Homo sapiens) (UniProt Q9Y6Q9); assay: NCOA3 GAL4-fusion reporter inhibition – cell-based, luminescence, quadruplicate, confirmation (AID 588792;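 active means mean inhibition over 43.08%, the solvent-only control mean plus 3 SD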;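 further: 0% = DMSO treated cells and 100% = gossypol at 36 µM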); conditions: HEK293 GAL4-SRC3 luciferase reporter, at 3.6 µM, hits give high values
# [2] = tested on: transactivating tegument protein VP16 (Human herpesvirus 1), Gal4-VP16 luciferase reporter; assay: repression of VP16-driven luciferase reporter – cell-based, luminescence, high throughput, counter-screen for SRC3 inhibitor project (AID 588794; in the data active means inhibition above about 30%); conditions: mammalian cells, at 3.6 µM, hits give high values
# [3] = target: Nuclear receptor coactivator 1 (Homo sapiens) (UniProt Q15788); assay: NCOA1 GAL4-fusion reporter inhibition – cell-based, luminescence, quadruplicate, confirmation (AID 588820;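 active means mean inhibition above 46.68%, the untreated control wells mean plus 3 SD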;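 further: 0% = DMSO wells and 100% = gossypol 36 µM treated wells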); conditions: HEK293 GAL4-SRC1 luciferase reporter, at 3.6 µM, hits give high values
# [4] = repression of VP16-driven luciferase reporter – cell-based, luminescence, high throughput, counter-screen for SRC1 inhibitor project (AID 588824; in the data active means inhibition above about 25%); conditions: cell-based VP16 transactivation luciferase luminescence; at 3.6 µM; hits give high values
# [5] = StAR promoter reporter inhibitors, counter-screen for LRH-1 inverse agonist project, cell-based, luminescence, high throughput (AID 651611; in the data active means inhibition above about 28%); conditions: StAR promoter luciferase reporter counterscreen, at 3.6 µM, hits give high values
# [6] = target: Nuclear receptor subfamily 5 group A member 2 (Homo sapiens) (UniProt O00482); assay: NR5A2 activity suppression in reporter cells – cell-based, luminescence, confirmation (AID 651613; in the data active means inhibition above about 42%;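 further: HEK293T cells co-transfected with LRH-1 and StAR promoter luciferase reporter; 0% = vehicle wells and 100% = parental cells lacking receptor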); conditions: cell-based LRH-1 luciferase reporter, inverse agonism; at 3.6 µM; hits give high values
# [7] = target: Steroidogenic factor 1 (Homo sapiens) (UniProt Q13285); assay: inverse agonism at SF1 nuclear receptor – cell-based, luminescence, high throughput, counter-screen for LRH-1 inverse agonist project (AID 651614); conditions: cell-based SF1 luciferase reporter, at 3.6 µM, hits give high values;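 further: cells cotransfected with StAR promoter reporter and SF1 expression vector; 0% = vehicle on cells with receptor and 100% = vehicle on cells lacking receptor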
# [8] = compounds suppressing VP16-driven luciferase signal – cell-based, luminescence, high throughput, counter-screen for LRH-1 inverse agonist project (AID 651615; in the data active means inhibition above about 33%); conditions: Gal4-VP16 luciferase reporter cells, at 3.6 µM, hits give high values
# Sequence of Steroidogenic factor 1 (Homo sapiens) (Q13285 whole entry, looked up, the tested form may be a part): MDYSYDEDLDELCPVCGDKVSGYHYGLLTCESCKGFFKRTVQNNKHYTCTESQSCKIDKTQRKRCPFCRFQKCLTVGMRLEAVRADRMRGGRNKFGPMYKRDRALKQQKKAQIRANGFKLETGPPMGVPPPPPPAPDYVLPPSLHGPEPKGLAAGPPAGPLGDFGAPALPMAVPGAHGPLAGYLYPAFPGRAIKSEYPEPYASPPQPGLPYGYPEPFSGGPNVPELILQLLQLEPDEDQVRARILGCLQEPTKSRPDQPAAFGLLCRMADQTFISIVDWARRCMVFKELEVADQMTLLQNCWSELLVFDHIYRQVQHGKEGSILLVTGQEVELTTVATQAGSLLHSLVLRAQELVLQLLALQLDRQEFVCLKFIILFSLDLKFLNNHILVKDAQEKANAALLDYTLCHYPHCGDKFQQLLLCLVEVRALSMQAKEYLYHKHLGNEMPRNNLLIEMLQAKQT
# Sequence of Nuclear receptor coactivator 1 (Homo sapiens) (Q15788 whole entry, looked up, the tested form may be a part): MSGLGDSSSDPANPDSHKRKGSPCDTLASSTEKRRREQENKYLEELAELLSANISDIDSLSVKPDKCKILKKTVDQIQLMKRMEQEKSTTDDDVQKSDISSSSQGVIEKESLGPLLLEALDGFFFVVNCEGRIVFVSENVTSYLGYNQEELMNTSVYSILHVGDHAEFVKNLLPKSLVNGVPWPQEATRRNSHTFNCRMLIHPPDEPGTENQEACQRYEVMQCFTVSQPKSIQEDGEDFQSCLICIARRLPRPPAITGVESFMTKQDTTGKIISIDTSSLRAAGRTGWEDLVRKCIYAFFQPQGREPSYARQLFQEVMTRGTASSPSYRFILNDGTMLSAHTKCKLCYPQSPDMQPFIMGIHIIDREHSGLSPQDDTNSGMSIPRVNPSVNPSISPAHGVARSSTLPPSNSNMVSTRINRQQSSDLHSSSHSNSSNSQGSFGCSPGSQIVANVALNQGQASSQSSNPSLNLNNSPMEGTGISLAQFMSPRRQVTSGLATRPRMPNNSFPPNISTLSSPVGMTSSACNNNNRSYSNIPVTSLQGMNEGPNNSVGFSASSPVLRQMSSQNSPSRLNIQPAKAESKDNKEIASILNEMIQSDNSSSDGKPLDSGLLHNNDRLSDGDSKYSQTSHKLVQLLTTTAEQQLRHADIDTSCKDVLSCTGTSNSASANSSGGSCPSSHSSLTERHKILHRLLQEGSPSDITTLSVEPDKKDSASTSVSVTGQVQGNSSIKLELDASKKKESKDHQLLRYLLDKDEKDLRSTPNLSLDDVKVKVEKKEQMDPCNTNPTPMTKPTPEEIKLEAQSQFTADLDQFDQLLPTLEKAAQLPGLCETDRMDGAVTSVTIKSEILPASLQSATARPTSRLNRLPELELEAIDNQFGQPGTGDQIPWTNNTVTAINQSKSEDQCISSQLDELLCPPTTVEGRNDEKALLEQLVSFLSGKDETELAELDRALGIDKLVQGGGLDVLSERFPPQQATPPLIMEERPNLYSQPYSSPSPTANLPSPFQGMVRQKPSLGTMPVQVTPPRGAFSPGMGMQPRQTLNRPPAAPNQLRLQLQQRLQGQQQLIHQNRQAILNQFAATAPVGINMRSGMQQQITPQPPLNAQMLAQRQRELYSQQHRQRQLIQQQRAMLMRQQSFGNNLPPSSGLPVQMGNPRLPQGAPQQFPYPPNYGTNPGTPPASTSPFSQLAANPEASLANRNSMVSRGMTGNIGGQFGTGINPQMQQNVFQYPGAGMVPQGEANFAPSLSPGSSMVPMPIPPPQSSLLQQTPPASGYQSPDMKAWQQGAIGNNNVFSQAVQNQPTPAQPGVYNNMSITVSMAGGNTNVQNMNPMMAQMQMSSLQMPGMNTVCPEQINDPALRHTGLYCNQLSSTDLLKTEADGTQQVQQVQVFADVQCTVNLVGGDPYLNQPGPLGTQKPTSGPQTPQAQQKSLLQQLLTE
# Sequence of Nuclear receptor subfamily 5 group A member 2 (Homo sapiens) (O00482 whole entry, looked up): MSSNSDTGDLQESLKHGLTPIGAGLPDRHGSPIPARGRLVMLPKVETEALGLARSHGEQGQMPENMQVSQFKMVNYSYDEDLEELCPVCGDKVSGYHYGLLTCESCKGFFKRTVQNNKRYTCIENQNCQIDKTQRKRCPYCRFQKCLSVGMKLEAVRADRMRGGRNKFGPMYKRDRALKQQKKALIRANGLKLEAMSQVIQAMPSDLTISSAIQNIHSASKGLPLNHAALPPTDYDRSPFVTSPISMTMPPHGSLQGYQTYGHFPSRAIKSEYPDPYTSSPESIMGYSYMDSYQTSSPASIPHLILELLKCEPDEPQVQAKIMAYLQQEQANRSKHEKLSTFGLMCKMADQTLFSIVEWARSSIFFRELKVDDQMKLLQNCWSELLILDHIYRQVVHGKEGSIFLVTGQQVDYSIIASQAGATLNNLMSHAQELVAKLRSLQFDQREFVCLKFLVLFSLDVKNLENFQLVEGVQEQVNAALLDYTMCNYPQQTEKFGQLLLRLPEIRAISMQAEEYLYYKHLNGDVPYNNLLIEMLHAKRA
# Sequence of Nuclear receptor coactivator 3 (Homo sapiens) (Q9Y6Q9 whole entry, looked up, the tested form may be a part): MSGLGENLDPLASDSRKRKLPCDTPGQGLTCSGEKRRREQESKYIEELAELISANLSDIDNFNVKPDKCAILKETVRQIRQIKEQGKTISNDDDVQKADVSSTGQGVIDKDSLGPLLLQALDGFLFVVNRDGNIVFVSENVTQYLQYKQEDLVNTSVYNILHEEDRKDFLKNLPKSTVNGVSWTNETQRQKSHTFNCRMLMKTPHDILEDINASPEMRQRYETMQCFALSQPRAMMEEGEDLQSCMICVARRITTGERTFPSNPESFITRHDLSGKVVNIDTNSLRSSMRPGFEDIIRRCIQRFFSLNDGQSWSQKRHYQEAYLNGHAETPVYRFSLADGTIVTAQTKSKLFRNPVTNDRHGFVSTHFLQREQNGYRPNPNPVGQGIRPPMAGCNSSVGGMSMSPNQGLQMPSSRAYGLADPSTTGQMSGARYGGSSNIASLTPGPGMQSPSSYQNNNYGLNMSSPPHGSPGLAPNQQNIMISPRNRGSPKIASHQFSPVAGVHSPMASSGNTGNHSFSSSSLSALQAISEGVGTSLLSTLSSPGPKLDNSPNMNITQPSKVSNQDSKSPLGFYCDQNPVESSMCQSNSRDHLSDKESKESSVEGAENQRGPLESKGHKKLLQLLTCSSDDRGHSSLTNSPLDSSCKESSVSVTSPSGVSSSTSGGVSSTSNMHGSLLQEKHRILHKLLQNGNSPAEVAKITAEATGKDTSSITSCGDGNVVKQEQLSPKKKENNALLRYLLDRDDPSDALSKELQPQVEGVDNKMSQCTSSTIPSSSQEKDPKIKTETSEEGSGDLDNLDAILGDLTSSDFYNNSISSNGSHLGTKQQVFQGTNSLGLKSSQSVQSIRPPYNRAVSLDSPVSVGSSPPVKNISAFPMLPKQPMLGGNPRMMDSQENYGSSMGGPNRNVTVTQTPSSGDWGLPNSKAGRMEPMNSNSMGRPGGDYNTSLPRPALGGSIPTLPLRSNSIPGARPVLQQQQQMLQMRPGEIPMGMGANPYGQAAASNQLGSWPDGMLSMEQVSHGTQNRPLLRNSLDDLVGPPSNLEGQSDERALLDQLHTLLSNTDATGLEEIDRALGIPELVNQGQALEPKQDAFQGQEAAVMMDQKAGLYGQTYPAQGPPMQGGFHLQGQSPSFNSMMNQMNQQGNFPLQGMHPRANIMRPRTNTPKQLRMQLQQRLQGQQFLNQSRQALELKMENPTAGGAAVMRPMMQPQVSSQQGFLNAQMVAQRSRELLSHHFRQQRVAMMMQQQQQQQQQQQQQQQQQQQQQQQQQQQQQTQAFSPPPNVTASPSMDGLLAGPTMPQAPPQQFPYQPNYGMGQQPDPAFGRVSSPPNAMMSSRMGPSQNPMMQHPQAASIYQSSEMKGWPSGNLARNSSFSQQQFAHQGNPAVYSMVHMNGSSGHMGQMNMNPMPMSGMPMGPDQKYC
SMILES,inhibition [1],inhibition [2],inhibition [3],inhibition [4],inhibition [5],inhibition [6],inhibition [7],inhibition [8]
Cc1cccc2sc(NNC(=O)c3ccc(S(=O)(=O)N4CC(C)CC(C)C4)cc3)nc12 (stereo not drawn),31% (inactive),23.7% (inactive),32.8% (inactive),34% (active),25% (inactive),45% (active),36.2% (inactive),40.9% (active)
COc1cccc(/C=N\NC(=O)c2ccc(Cn3cc(Br)c([N+](=O)[O-])n3)o2)c1O,33% (inactive),38.4% (active),35% (inactive),29.9% (active),63.8% (active),74.5% (active),71.3% (active),73.2% (active)
Nc1cc2c3c(cccc3c1)C(=O)N(CCN1CCCC1)C2=O,16.8% (inactive),40.7% (active),38.9% (inactive),46.9% (active),60.5% (active),66.6% (active),61.6% (active),69.9% (active)
O=[N+]([O-])c1ccc(Sc2cccc[n+]2[O-])c2nonc12,98.7% (active),95.4% (active),91.7% (active),93.3% (active),98.1% (active),111% (active),99.2% (active),98.9% (active)
NC(=O)c1cc([N+](=O)[O-])ccc1NCc1ccc(O)cc1,25.3% (inactive),43.5% (active),1.01% (inactive),30% (active),48.6% (active),63.8% (active),67.8% (active),66.9% (active)
CCCC(=O)NC(c1ccccc1Cl)c1ccc2cccnc2c1O (stereo not drawn),55.3% (active),47.8% (active),35.6% (inactive),53.4% (active),82.7% (active),99.2% (active),90.3% (active),83.2% (active)
Cc1c(C)c2cccnc2c2ncccc12,88.2% (active),65.7% (active),72.8% (active),65.7% (active),89.9% (active),108% (active),91.9% (active),64.1% (active)
CCN1CCS/C1=C\C=C\C1=[N+](CC)CCS1,22.6% (inactive),44.8% (active),4.06% (inactive),50.1% (active),32.9% (active),77% (active),79% (active),69.2% (active)
Cc1ccc(-c2cn(-c3ccccc3)c3[n+]2CCCS3)cc1,1.67% (inactive),27.5% (inactive),9.91% (inactive),19.5% (inactive),24.4% (inactive) and 12.1% (inactive),80.1% (active) and 61.7% (active),61.2% (active) and 59.6% (active),64.2% (active) and 56.1% (active)
CN(Cc1ccccc1)C1=CC(=[N+]2CCCC2)CC(C)(C)C1,64.6% (active),67.9% (active),7.51% (inactive),63.1% (active),44.2% (active),109% (active),79.9% (active),89.6% (active)
CCCCCCCn1c2c(c(=N)c3ccccc31)CCC2,71.2% (active),79.5% (active),61.5% (active),79.1% (active),70.8% (active),111% (active),91.2% (active),94.7% (active)
CCOc1cc(/C=C2\CN(CC)C/C(=C\c3ccc(O)c(OCC)c3)C2=O)ccc1O,65.4% (active),62.4% (active),4.46% (inactive),51.8% (active),47.3% (active),91.2% (active),87.2% (active),82.6% (active)
CCCCCCCCCn1c2c(c(=N)c3c1CCC3)CCCC2,87.2% (active),90.4% (active),65.6% (active),85.3% (active),83.7% (active),111% (active),95.6% (active),94.6% (active)
CCC(=O)Nc1cccc(C(=O)/C=C/c2cc(Br)ccc2OC)c1,70.8% (active),62.1% (active),60.6% (active),59.4% (active),81.2% (active),105% (active),94.1% (active),82.9% (active)
N=c1c2c(-c3ccccc3)c(-c3ccccc3)n(Cc3ccccc3)c2ncn1CCO,26.6% (inactive),61% (active),39.8% (inactive),57.8% (active),57.2% (active),71.5% (active),73.1% (active),77.4% (active)
Cc1ccc2ccc3cccnc3c2n1,-1.81% (inactive),18.9% (inactive),12% (inactive),24.6% (inactive),30.6% (active),50.2% (active),54.5% (active),37.3% (active)
